In PubChem BioAssay (EPA / NIEHS) one finds outcome and AC50 data, which are given here for four compounds.

A short description of assay [1]: ATG_E_Box_CIS: Attagene CIS-FACTORIAL HepG2 Assay for human Enhancer Box (E-box) (AID 2282936). The following applies: HepG2 E-box cis-reporter transcription, actives raise or lower the signal. In outline:
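Fluorescent reporter fragments separated by capillary electrophoresis gave the signal; mRNA came from HepG2 cells transfected with cis-element reporters and treated 24 h. Curves fitted bidirectionally relative to DMSO controls.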

Assay [2] can be described thus: ATG_M_61_CIS: Attagene CIS-FACTORIAL HepG2 Assay for M61 Transcription Factor (Internal Marker) (AID 2282937). The following applies: HepG2 Attagene CIS-FACTORIAL M61 internal marker reporter; actives raise or lower the signal. The gist of the method: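 Readout is reporter mRNA by RT-PCR, fluorescent primer extension and capillary electrophoresis, with gain or loss fitted relative to DMSO. Transfected HepG2 cells carrying endogenous-TF-driven cis reporters were exposed to chemicals for 24 hours.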

Assay [3] in a line: ATG_EGR_CIS: Attagene CIS-FACTORIAL HepG2 Assay for human Early Growth Response 1 (EGR1) (AID 2282938). The following applies: HepG2 Attagene CIS-FACTORIAL EGR reporter mRNA; actives raise or lower the signal. The gist of the method: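 After 24 h compound exposure, RNA from reporter-transfected HepG2 cells was reverse-transcribed, PCR-amplified, fluorescently labelled and resolved by capillary electrophoresis. EGR1 reporter transcript changes, up or down, were fitted against DMSO, reflecting endogenous transcription-factor activity.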

A short description of assay [4]: ATG_M_19_CIS: Attagene CIS-FACTORIAL HepG2 Assay for M19 Transcription Factor (Internal Marker) (AID 2282939). The following applies: HepG2 Attagene CIS-FACTORIAL M19 internal marker reporter; actives raise or lower the signal. The gist of the method: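 HepG2, MRTU transient transfection, 24 h dosing. Total RNA → RT-PCR → 6-FAM primer extension → HpaI digest → CE fluorescence. Bidirectional curve fit, DMSO negative control.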

Assay [5] in a line: ATG_Ets_CIS: Attagene CIS-FACTORIAL HepG2 Assay for human Erythroblast Transformation Specific (ETS) (AID 2282941). To be noted: HepG2 ETS cis-reporter transcription, actives raise or lower the signal. In outline:
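Bidirectional fit versus DMSO of reporter mRNA signal, detected by RT-PCR and capillary electrophoresis in HepG2 cells transiently transfected with cis-element reporters and dosed 24 h.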

Assay [6] addresses Hepatocyte nuclear factor 3-beta (Homo sapiens) (UniProt Q9Y261). As to the kind of experiment: ATG_FoxA2_CIS: Attagene CIS-FACTORIAL HepG2 Assay for human Forkhead box A2 (FOXA2) (AID 2282942). To be noted: HepG2 cis-reporter transcription factor activity, 24 h; actives raise or lower the signal. The gist of the method:
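Endogenous transcription factor activity is captured via cis-element-driven reporter transcripts in transfected HepG2. Total RNA taken at 24 h post-dosing; labelled RT-PCR products resolved by capillary electrophoresis. Gain or loss fitted versus DMSO.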

The nature of assay [7]: ATG_FoxO_CIS: Attagene CIS-FACTORIAL HepG2 Assay for human Forkhead box O (FoxO) (AID 2282943). The following applies: HepG2 Attagene cis-reporter, FoxO element, mRNA; actives raise or lower the signal. In outline: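 HepG2, transient MRTU transfection (cis element, endogenous TFs). Dose 24 h. TriZol RNA → oligo(dT) RT → PCR → 6-FAM primer extension → HpaI cut → CE. Gain/loss vs DMSO.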

A short description of assay [8]: ATG_GATA_CIS: Attagene CIS-FACTORIAL HepG2 Assay for human GATA Binding Protein (AID 2282944). The following applies: HepG2 GATA cis-element reporter, Attagene multiplex mRNA; actives raise or lower the signal. In outline: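 Cells: HepG2, transiently transfected with cis-regulated reporter transcription units. Exposure: 24 h. Detection: RT-PCR plus capillary electrophoresis of FAM-labeled fragments. Analysis: bidirectional, DMSO as baseline.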

A short description of assay [9]: ATG_GLI_CIS: Attagene CIS-FACTORIAL HepG2 Assay for human Zinc Finger Protein GLI1 (AID 2282945). The following applies: HepG2, Attagene cis-factorial reporter mRNA, GLI element; actives raise or lower the signal. In outline: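 Bidirectional curve fits relative to DMSO, using reporter mRNA levels from RT-PCR plus capillary electrophoresis. Cells were HepG2 transiently carrying cis-regulated reporter constructs, harvested 24 h after dosing.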

In assay [10] the target is Bile acid receptor (Homo sapiens) (UniProt Q96RI1). As to the kind of experiment: ATG_IR1_CIS: Attagene CIS-FACTORIAL HepG2 Assay for human Nuclear Receptor Subfamily 1 Group H Member 4 (NR1H4), IR1 submotif (AID 2282946). To be noted: IR1 reporter transcription, actives raise or lower the signal. In outline: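 HepG2 cells transiently transfected with multiplexed cis-element reporter units read endogenous transcription factor activity. After 24 h compound exposure, reporter mRNA was quantified by RT-PCR, fluorescent labelling, HpaI digestion and capillary electrophoresis; bidirectional fitting versus DMSO baseline.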
Bile acid receptor (Homo sapiens), sequence (Q96RI1 whole entry, looked up): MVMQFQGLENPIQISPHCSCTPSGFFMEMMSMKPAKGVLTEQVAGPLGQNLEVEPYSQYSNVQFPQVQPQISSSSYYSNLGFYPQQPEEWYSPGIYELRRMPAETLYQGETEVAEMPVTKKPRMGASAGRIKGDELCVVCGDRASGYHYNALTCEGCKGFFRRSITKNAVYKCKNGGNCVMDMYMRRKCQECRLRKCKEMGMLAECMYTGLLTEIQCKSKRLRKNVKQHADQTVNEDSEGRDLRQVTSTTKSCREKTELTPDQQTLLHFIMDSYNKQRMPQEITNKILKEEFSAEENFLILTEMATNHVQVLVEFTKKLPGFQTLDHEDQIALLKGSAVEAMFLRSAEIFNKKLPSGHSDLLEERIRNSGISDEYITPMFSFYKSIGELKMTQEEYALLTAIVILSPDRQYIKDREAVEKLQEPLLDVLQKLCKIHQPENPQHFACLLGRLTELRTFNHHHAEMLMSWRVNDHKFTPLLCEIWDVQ

The nature of assay [11]: ATG_GRE_CIS: Attagene CIS-FACTORIAL HepG2 Assay for human Glucocorticoid Response Elements (GRE) (AID 2282947). To be noted: HepG2 GRE cis-reporter, Attagene multiplex mRNA; actives raise or lower the signal. In outline: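 Multiplexed cis-reporter mRNA induction, HepG2, 24 h post-dose. RT-PCR, FAM-labelled, HpaI-digested amplicons by CE. Bidirectional fit vs DMSO.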
A short description of assay [12]: ATG_M_32_CIS: Attagene CIS-FACTORIAL HepG2 Assay for M32 Transcription Factor (Internal Marker) (AID 2282949).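 Note: background control marker of the multiplexed CIS panel rather than a real target.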 The following applies: HepG2 Attagene cis-factorial M32 reporter, mRNA; actives raise or lower the signal. In outline: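 Using DMSO as baseline, bidirectional curve fits were applied to reporter mRNA signals. These came from transiently transfected HepG2 cells exposed for 24 h, with RNA analysed by RT-PCR, FAM primer extension, HpaI digestion and CE.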

For assay [13], the target named is Hypoxia-inducible factor 1-alpha (Homo sapiens) (UniProt Q16665). As to the kind of experiment: ATG_HIF1a_CIS: Attagene CIS-FACTORIAL HepG2 Assay for human Hypoxia Inducible Factor 1 (HIF1A) (AID 2282951). The following applies: HepG2 Attagene cis-factorial HIF1a reporter transcription; actives raise or lower the signal. The gist of the method:
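Activity is fitted in both directions relative to DMSO. Reporter transcripts are read by RT-PCR, fluorescent primer extension and capillary electrophoresis after 24 h chemical treatment. The cells are HepG2 carrying transiently transfected cis-element-driven reporter units responding to endogenous factors.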

The target in assay [14] is Hepatocyte nuclear factor 6 (Homo sapiens) (UniProt Q9UBC0). As to the kind of experiment: ATG_HNF6_CIS: Attagene CIS-FACTORIAL HepG2 Assay for human Hepatocyte Nuclear Factor 6 (HNF6) (AID 2282952). To be noted: HepG2 Attagene cis-factorial HNF6 reporter transcription; actives raise or lower the signal. In outline: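 Twenty-four-hour chemical treatment of reporter-transfected HepG2 cells precedes RNA isolation, DNase-treated reverse transcription and PCR of reporter sequences. Labelled fragments are sized by capillary electrophoresis and fitted bidirectionally versus DMSO.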
Hepatocyte nuclear factor 6 (Homo sapiens), sequence (Q9UBC0 whole entry, looked up, the tested form may be a part): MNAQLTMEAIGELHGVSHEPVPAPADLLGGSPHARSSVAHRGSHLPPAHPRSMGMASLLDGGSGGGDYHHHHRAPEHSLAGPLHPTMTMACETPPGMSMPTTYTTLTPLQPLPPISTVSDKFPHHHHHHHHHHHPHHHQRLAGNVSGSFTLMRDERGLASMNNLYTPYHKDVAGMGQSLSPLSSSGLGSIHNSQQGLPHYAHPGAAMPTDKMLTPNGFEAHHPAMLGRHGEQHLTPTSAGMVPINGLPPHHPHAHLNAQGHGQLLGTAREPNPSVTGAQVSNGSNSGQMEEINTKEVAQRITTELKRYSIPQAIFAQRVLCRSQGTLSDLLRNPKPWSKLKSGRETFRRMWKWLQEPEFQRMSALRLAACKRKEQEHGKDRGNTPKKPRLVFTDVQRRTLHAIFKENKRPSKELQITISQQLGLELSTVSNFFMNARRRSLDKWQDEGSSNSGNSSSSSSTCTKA

Assay [15] has as its target Heat shock factor protein 1 (Homo sapiens) (UniProt Q00613). As to the kind of experiment: ATG_HSE_CIS: Attagene CIS-FACTORIAL HepG2 Assay for human Heat Shock Transcription Factor 1 (HSE) (AID 2282953). To be noted: HepG2 HSE cis-reporter, Attagene RNA transcription; actives raise or lower the signal. The gist of the method: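 Reporter mRNA induction in HepG2 is measured 24 h after dosing, using transiently transfected multiplexed cis-regulated reporter units. Signal comes from capillary electrophoresis of labelled RT-PCR products, with DMSO as negative control.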

A short description of assay [16]: ATG_MRE_CIS: Attagene CIS-FACTORIAL HepG2 Assay for human Metal Responsive Element (MRE) (AID 2282954). To be noted: HepG2 MRE cis-reporter transcription, Attagene multiplex; actives raise or lower the signal. In outline:
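Multiplexed cis-reporter assay in human HepG2 liver cells, 24 h incubation with test chemical. Reporter transcripts measured by RT-PCR and capillary electrophoresis; values from bidirectional curve fitting versus DMSO.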

The nature of assay [17]: ATG_PBREM_CIS: Attagene CIS-FACTORIAL HepG2 Assay for human Phenobarbital-responsive Enhancer Module (PBREM) (AID 2282955). To be noted: HepG2 PBREM cis-reporter, Attagene multiplexed transcription; actives raise or lower the signal. In outline:
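Endogenous transcription factor activity was read from reporter transcripts in transiently transfected human HepG2 liver cells after 24 h dosing. RT-PCR products were fluorescently labelled, HpaI-cut and sized by capillary electrophoresis; activity fitted bidirectionally against DMSO baseline.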

The nature of assay [18]: ATG_ERE_CIS: Attagene CIS-FACTORIAL HepG2 Assay for Estrogen Response Element (ERE) (AID 2282940). The following applies: HepG2 ERE cis-reporter, Attagene RNA transcript; actives raise or lower the signal. In outline:
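After a 24 h chemical treatment, RNA from reporter-transfected HepG2 cells is reverse-transcribed, PCR-amplified and fluorescently labelled. Fragments separated by capillary electrophoresis give reporter signal; DMSO serves as negative control.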

The nature of assay [19]: ATG_ISRE_CIS: Attagene CIS-FACTORIAL HepG2 Assay for human Interferon Regulatory Factor 1 (IRF1) binding to an Interferon-Stimulated Response Element (ISRE) (AID 2282948). To be noted: HepG2 ISRE cis-reporter (Attagene), mRNA transcription readout; actives raise or lower the signal. The gist of the method:
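Uses HepG2 liver cells transfected with cis-regulated reporters and measures mRNA 24 h post-dosing through RT-PCR, primer-extension labelling and capillary electrophoresis, with DMSO as negative control.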

The nature of assay [20]: ATG_M_06_CIS: Attagene CIS-FACTORIAL HepG2 Assay for M06 Transcription Factor (Internal Marker) (AID 2282950). To be noted: HepG2 Attagene CIS-FACTORIAL M06 internal marker reporter; actives raise or lower the signal. The gist of the method: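 Measured 24 h post-dosing in transiently transfected HepG2 cells, this internal-marker endpoint reports reporter mRNA via RT-PCR with fluorescent primer extension and capillary electrophoresis. DMSO served as negative control and baseline for bidirectional fitting.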

The source made the active and inactive calls. Rule for the calls: active = hit-call score of the fitted dose curve at least 0.9, where 1 is the maximum; inactive = score below 0.9.

Hepatocyte nuclear factor 3-beta (Homo sapiens), sequence (Q9Y261 whole entry, looked up): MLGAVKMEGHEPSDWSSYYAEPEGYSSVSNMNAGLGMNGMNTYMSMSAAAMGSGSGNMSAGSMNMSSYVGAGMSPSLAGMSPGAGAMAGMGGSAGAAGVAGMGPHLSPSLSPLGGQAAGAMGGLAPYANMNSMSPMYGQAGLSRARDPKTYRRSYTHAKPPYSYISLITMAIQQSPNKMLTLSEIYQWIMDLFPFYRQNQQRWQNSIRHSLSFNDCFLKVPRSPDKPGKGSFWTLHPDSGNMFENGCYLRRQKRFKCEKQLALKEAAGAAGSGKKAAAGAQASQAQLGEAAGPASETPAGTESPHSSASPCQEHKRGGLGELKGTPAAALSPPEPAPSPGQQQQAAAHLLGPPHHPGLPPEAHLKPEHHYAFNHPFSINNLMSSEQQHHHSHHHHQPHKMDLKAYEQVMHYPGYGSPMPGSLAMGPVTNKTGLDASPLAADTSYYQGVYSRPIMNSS
Hypoxia-inducible factor 1-alpha (Homo sapiens), sequence (Q16665 whole entry, looked up): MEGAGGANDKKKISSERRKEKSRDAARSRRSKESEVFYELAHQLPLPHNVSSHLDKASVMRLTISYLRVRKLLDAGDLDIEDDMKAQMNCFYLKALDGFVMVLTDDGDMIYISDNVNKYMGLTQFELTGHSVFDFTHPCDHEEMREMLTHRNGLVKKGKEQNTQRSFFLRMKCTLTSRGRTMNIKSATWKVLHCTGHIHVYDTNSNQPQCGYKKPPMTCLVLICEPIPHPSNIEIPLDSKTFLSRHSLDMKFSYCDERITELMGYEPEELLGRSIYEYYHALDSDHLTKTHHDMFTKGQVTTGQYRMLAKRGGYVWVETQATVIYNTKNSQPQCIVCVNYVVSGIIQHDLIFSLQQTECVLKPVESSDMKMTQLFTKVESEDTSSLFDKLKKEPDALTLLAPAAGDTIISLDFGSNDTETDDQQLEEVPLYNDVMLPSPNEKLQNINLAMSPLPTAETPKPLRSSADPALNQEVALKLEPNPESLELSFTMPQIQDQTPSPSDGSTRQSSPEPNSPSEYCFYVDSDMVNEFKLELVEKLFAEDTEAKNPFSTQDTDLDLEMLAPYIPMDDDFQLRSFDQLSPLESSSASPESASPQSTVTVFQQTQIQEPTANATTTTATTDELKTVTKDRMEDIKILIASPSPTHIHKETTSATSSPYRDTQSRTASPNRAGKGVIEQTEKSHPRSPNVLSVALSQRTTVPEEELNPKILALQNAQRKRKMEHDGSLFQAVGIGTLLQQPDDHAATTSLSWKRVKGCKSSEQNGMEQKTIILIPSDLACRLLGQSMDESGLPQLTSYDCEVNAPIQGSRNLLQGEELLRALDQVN
Heat shock factor protein 1 (Homo sapiens), sequence (Q00613 whole entry, looked up): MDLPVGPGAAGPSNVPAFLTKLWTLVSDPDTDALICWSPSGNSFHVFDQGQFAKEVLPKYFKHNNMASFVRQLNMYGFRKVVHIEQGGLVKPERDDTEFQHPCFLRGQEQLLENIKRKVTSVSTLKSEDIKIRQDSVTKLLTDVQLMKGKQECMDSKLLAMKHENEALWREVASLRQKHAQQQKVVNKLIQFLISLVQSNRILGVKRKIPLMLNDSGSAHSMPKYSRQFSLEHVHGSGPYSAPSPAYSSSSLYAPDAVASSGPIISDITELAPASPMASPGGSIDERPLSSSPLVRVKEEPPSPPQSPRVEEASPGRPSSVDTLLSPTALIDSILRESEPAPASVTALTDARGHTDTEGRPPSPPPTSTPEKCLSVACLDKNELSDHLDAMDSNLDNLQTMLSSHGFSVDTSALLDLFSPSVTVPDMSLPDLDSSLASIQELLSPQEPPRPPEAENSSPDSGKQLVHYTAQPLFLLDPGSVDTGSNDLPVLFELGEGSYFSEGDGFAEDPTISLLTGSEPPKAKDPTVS

Broadly, the AC50 is the midpoint of the concentration-response curve, whichever way the signal moves. Turning to `CCOC(=O)c1ccc(C2CCC(NC[C@H](O)COc3ccc(O)c(NS(C)(=O)=O)c3)CC2)cc1` (some centres not stated), the outcome in assay [1], in assay [2], in [4], in assay [5], in assay [6] and in assay [12] was inactive. Moreover, the call in assay [14] was inactive. Also, the AC50 is 56.8 µM (active) in assay [3]; 53.5 µM (active) in [7]; 48.8 µM (active) in [8]; 59.6 µM (active) in assay [9]; 53.2 µM (active) in [10]; 53.8 µM (active) in assay [11]. Besides, the AC50 in [13] was 7.81 µM (active); in [15] it was 61.8 µM (active); in assay [16], 55 µM (active); in assay [17], 53.4 µM (active).

Regarding `CCCCCCCCO`, the outcome in assay [1], in assay [2], in [3], in [4], in assay [18] and in [5] was inactive. The call in assay [6], in assay [7], in [8], in assay [9], in [11] and in [19] was inactive. For the same compound, the compound was called inactive in [12], in assay [13], in assay [14], in [15], in assay [16] and in assay [17].

With `CCOC(=O)COc1ccc2c(c1)CC(NCC(O)c1cccc(Cl)c1)CC2` (configuration not stated), the result in [1], in assay [2], in assay [3], in assay [4], in assay [18] and in assay [5] was inactive. Moreover, the outcome in assay [6], in [7], in [8], in assay [9], in [19] and in assay [12] was inactive. Further, the outcome in assay [20], in assay [14] and in assay [16] was inactive. Moreover, the values for the AC50 in [13], in assay [15] and in assay [17] were 33 µM (active), 45.5 µM (active) and 49.3 µM (active), respectively.

With `Cn1c(=O)cc(Oc2ccc(F)cc2F)c2cnc(NCC(C)(C)O)nc21`, the outcome in [1], in assay [2], in assay [3], in [4], in assay [18] and in assay [5] was inactive. Also, the call in assay [6], in assay [7], in [8], in assay [9], in assay [10] and in assay [11] was inactive. Moreover, the outcome in assay [12], in assay [20], in assay [13], in assay [14], in assay [15] and in assay [16] was inactive. Besides, the result in [17] was inactive.
